Test results as given in PubChem BioAssay AID1851 (National Center for Advancing Translational Sciences (NCATS), 2009).
Several values for one entry are separate records, joined by “and”; a condition that tells them apart may be missing. Identical values can stand only once. Out of some 16,000 compounds screened, about 2,600 (16%) were called active. About 20% were inconclusive and are not listed. The call rests on the fitted dose curve; in most records, active means well fitted curve in the direction sought with a large enough effect; inconclusive means small, poorly fitted or top-dose-only effect, or effect the other way; inactive means no such curve, though single readings can be large or run the other way. Only a sample is shown. Square brackets hold non-standard residues; d marks the D form. Peptide text beside a SMILES is read from it.

Target: Cytochrome P450 2D6 (Homo sapiens) (UniProt P10635)
Assay: Cytochrome panel assay with activity outcomes
Conditions: recombinant CYP, pro-luciferin dealkylation, luminescence, p450-cyp2d6; series mostly up to 57.1 µM; activity, negative = inhibition: at the top concentration
On the % scale 0 is the no-effect control and ±100 the full control effect.

Chain of Cytochrome P450 2D6 (Homo sapiens) (P10635 whole entry, looked up): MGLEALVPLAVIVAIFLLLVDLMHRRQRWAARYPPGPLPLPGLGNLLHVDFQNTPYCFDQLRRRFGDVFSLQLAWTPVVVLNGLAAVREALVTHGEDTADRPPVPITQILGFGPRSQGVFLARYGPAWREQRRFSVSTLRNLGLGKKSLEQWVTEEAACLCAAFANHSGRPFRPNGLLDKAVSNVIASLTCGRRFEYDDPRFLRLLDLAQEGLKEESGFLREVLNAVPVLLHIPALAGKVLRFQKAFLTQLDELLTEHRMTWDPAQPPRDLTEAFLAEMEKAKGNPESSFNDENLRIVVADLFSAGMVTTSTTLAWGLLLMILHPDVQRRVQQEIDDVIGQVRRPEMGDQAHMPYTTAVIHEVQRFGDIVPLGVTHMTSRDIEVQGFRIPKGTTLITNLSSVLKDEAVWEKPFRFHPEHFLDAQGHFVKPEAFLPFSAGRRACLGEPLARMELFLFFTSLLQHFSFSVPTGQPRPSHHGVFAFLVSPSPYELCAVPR

| SMILES | activity, negative = inhibition | AC50 |
| --- | --- | --- |
| CCCn1nnnc1NC(=O)c1ccc(C)cc1Cl | 11.3% (inactive) |  |
| CS(=O)c1ccccc1-c1nc(-c2cc(C(F)(F)F)cc(C(F)(F)F)c2)no1 (stereo unspecified) | -17% (inactive) |  |
| Cc1noc(C)c1C(=O)N1CCC[C@@]2(CCN(c3ccccc3)C2)C1 | -15% (inactive) |  |
| O=C(Nc1ccccc1Cl)c1ccccc1Cl | -9.19% (inactive) |  |
| CC(C)(SCc1ccccc1)[C@H](N)C(=O)O | 1.44% [at 11.4 µM] (inactive) |  |
| COC(=O)c1c(NC(C)=O)sc(Cc2ccccc2)c1C |  | 25.1 µM (active) |
| CS(=O)(=O)Nc1cccc(-c2nc(NCCN3CCOCC3)c3ccccc3n2)c1 | -16.5% (inactive) |  |
| COc1cccc(Nc2nc(-c3ccc(O)cc3)cs2)c1 |  | 8.91 µM (active) |
| CC1=C(C(=O)Nc2ccccc2F)C(c2ccsc2)C2=C(CC(c3ccccc3)CC2=O)N1 (stereo unspecified) | -23.9% (inactive) |  |
| CC(C)CO/N=C1/C[C@@H](O)[C@@H](O)[C@@H]2[C@@H]3C(=O)N([C@@H](C)c4ccccc4)C(=O)[C@H]3CC[C@H]12 | -7.99% [at 11.4 µM] (inactive) |  |
| CCC(CC)C(=O)Nc1c2cnn(-c3ccccc3)c2nc(=O)n1-c1ccccc1 | -3.81% (inactive) |  |
| CC[C@H]1CC[C@H]2[C@@H]3CC=C4C[C@H](OC(C)=O)[C@@H](N)C[C@@]4(C)[C@H]3CC[C@@]12C | -4.19% [at 11.4 µM] (inactive) |  |
| CCCCN(C)S(=O)(=O)c1ccc(C(=O)Nc2nnc(CSC)o2)cc1 | 14.6% (inactive) |  |
| COc1ccc(-n2c(=O)c(C)nc3cnc(Oc4ccccc4)nc32)cc1 | -18.4% (inactive) |  |
| OCCNc1nc(NCCC2=CCCCC2)nc(N2CCOCC2)n1 |  | 7.08 µM (active) |
| CCOC(=O)c1[nH]c2cc(OC)c(OC)cc2c1NC(=O)c1nonc1C | -3.37% (inactive) |  |
| CCOC(=O)c1c(C)nc2sc3c(=O)n(-c4ccc(C(C)=O)cc4)nnc3c2c1-c1ccc(Cl)cc1 | 0.783% (inactive) |  |
| Cc1cc2nc3[nH]c4c(Cl)cc(Cl)cc4c3nc2cc1C | 4.24% [at 11.4 µM] (inactive) |  |
| CNC[C@@H](SC)c1ccc(O)c(O)c1 | 2.56% [at 11.4 µM] (inactive) |  |
| Cc1ccc(NCCC(=O)c2ccc(Cl)cc2)cc1 | -11.3% (inactive) |  |
| Cc1ccc(C(=O)ON=C2CCN(S(=O)(=O)c3ccccc3)CC2)cc1 | -18% (inactive) |  |
| Cc1cc(C)c(S(=O)(=O)NCC2CCC(C(=O)NCc3ccc4c(c3)OCO4)CC2)c(C)c1 (stereo unspecified) |  | 12.6 µM (active) |
| COc1ccc(/C=C(/C(=O)Nc2ccccc2C(=O)NC(C)C)c2ccccc2)cc1 | -25.8% (inactive) |  |
| CN(C)C(=O)c1ccc(-c2cncnc2Nc2ccccc2)cc1 | -2.66% (inactive) |  |
| C[C@H]1C[C@H]2[C@H]3CCC4=CC(=O)C=C[C@@]4(C)[C@]3(F)[C@H](O)C[C@]2(C)[C@@]1(O)C(=O)COP(=O)(O)O | 2.95% [at 11.4 µM] (inactive) |  |
| CC1CCN(c2ccc(NC(=S)NC(=O)c3ccco3)cc2)CC1 | -0.336% (inactive) |  |

| SMILES | activity, negative = inhibition | AC50 |
| --- | --- | --- |
| Cc1cccc(C)c1OC[C@@H](N)C(C)C |  | 15.8 µM (active) |
| COc1ccc(Oc2ncc3nc(-c4cc(F)cc(F)c4)c(=O)n(C)c3n2)cc1 | 5.83% (inactive) |  |
| N#CC(c1ccccc1F)(c1ncc(C(F)(F)F)cc1Cl)N1CCOCC1 (stereo unspecified) | -15.7% (inactive) |  |
| COc1ccc(S(=O)(=O)N(CC(=O)NCC2CCCO2)c2ccc(F)cc2)cc1OC (stereo unspecified) | -5.47% (inactive) |  |
| Cn1c(=O)cc(OCC(=O)NCc2cccnc2)c2ccccc21 | -25.4% (inactive) |  |
| COc1cccc([C@H](O)Cn2cc(-c3cccc(CON=C(C)C)c3)nn2)c1 | -1.23% [at 11.4 µM] (inactive) |  |
| COc1ccc(-c2csc(NC(=O)CCn3cnc4ccccc4c3=O)n2)cc1OC | -11.6% (inactive) |  |
| COc1ccc(C(=O)N2CCC3(CCN(Cc4ccncc4)CC3)CC2)cc1 | -11.6% (inactive) |  |
| CC(C)(C)CNCCO | 17.6% [at 11.4 µM] (inactive) |  |
| CN(C)Cc1ccccc1-c1nc(NCc2cccs2)c2ccccc2n1 |  | 20 µM (active) |
| CC(=O)OCc1nc2ccccc2s1 | 14% (inactive) |  |
| N#CCCn1c(=O)cnc2cnc(Oc3ccccc3)nc21 | 2.41% (inactive) |  |
| Cc1cccc(CCNc2nc3ccccc3n3nnnc23)c1 | -2.97% (inactive) |  |
| CC1=C(C(N)=O)C(c2ccccc2)n2nc(-c3ccncc3)nc2N1 (stereo unspecified) | -1.99% (inactive) |  |
| CCN(CCCNC(=O)CC(C(=O)N1CCc2ccccc21)n1ccnc1)c1ccccc1 (stereo unspecified) |  | 3.98 µM (active) |
| COC(=O)C(Cc1ccc(OC(=O)c2ccc(C(F)(F)F)cc2)cc1)N1Cc2ccccc2C1=O (stereo unspecified) | -11.1% (inactive) |  |
| CN(C)Cc1ccc(O)c(CN(C)C)n1 | 2.9% [at 11.4 µM] (inactive) |  |
| O=c1n(-c2ccccc2)c(=O)n2n1CC[C@H]1/C(=N\OC[C@@H](O)COCc3ccco3)[C@H]3O[C@@H]3[C@@H](O)[C@@H]12 | 0.6% [at 11.4 µM] (inactive) and 20% [at 11.4 µM] (inactive) |  |
| Cc1cc(C(C)(C)C)cc(CNC2CCCCC2)c1O |  | 0.501 µM (active) |
| CCc1cccc(C)c1NC(=O)CSc1nc2ccc(N3C(=O)c4ccccc4C3=O)cc2s1 | 7.32% (inactive) |  |
| Cc1ccc(-n2c(O)c(/C=N/n3cnnc3)c3ccccc3c2=O)cc1 | -15.6% (inactive) |  |
| Cc1cc2c(ncn2Cc2ccccc2)c([N+](=O)[O-])c1C | 8.41% (inactive) |  |
| COc1ccc(CC(=O)Nc2ccc(-c3noc(-c4cccc(OC)c4)n3)cc2)cc1 | 28.9% (inactive) |  |
| CC1CCCN(CC(O)COCC2COc3ccccc3O2)C1 (stereo unspecified) |  | 2.51 µM (active) |
| N#Cc1nc(-c2ccc(OCc3ccccc3)cc2)oc1NCCN1CCOCC1 | -19.7% (inactive) |  |
| Cc1ccc(/C=N/n2c(COc3ccccc3)n[nH]c2=S)s1 | -22.5% (inactive) |  |

| SMILES | activity, negative = inhibition | AC50 |
| --- | --- | --- |
| CCOc1c2ccc(C(=O)NCc3ccco3)cc2nn1CC | -22.5% (inactive) |  |
| Cc1nc2cc(NC(=O)CSc3nc4c(C)cccc4cc3C#N)ccc2s1 | -18.2% (inactive) |  |
| CN(C)Cc1ccccc1-c1cc(N(C)Cc2ccco2)ncn1 |  | 7.94 µM (active) |
| O=C(C[C@@H]1C=Cc2ccccc2N1C(=O)c1ccccc1)c1ccccc1 | -16.3% [at 11.4 µM] (inactive) |  |
| N[C@H](CO)C(=O)NCC(=O)O (H-[dS]-Gly-OH) | -2.94% [at 11.4 µM] (inactive) |  |
| N[C@]1(C(=O)O)CCc2cc(P(=O)(O)O)ccc21 |  | inactive |
| CC1CCN(C(=O)CN(C)S(=O)(=O)c2cccc3nsnc23)CC1 |  | inactive |
| CSc1nc2ccccc2cc1/C=C(\C#N)c1cccc(Cl)c1 | -24.3% (inactive) |  |
| CC(NC(=O)c1ccc(N2CCCC2=O)cc1)c1ccccc1 (stereo unspecified) |  | 7.94 µM (active) |
| CCOC(=O)n1ccn(C)c1=S | 0.903% [at 25.6 µM] (inactive) |  |
| CCOc1c(OC(C)=O)ccc(/C=C/c2ccc3cccc(OC(C)=O)c3n2)c1[N+](=O)[O-] |  | 10 µM (active) |
| CCCc1nnc(SCC(=O)N2CCCCC2)n1CCCOC | 7.22% (inactive) |  |
| O=C1[C@H]2CCn3c(=O)n(-c4ccccc4)c(=O)n3[C@H]2[C@H](O)[C@H]2O[C@@H]12 | -6.63% [at 11.4 µM] (inactive) |  |
| C[C@@H]1/C=C\CC(=O)OC[C@H](C)C(=O)N[C@@H](C)C(=O)OC1 | -1.56% [at 11.4 µM] (inactive) |  |
| CN(Cc1ccco1)c1cc(-c2ccoc2)ncn1 | -0.773% (inactive) |  |
| Clc1cc2c(c(CSC3=NCN(CC4CC4)CN3)c1)OCOC2 |  | 0.2 µM (active) |
| O=C(Cc1c[nH]c2ccccc12)OCC(=O)c1ccccc1 | -28.2% (inactive) |  |
| CCOC(=O)c1c(NC(=S)NC(=O)c2cnn(CC)c2)sc2c1CCC(C)C2 (stereo unspecified) | -14.5% (inactive) |  |
| CC(Sc1nnc(Cc2cccs2)n1C1CCCCC1)C(N)=O (stereo unspecified) | 2.37% (inactive) |  |
| O=C(NNC(=O)c1cc2cc3ccccc3nc2s1)c1cccc(Cl)c1 | 15.3% (inactive) |  |
| O=C(N/N=C\c1cn(-c2ccccc2)nc1-c1ccccc1)c1ccc2c(c1)OCO2 | -17.7% (inactive) |  |
| CCCCCCCCOC1OC(CO)C(O)C(O)C1NC(C)=O (stereo unspecified) | 10% (inactive) |  |
| O=C(O)[C@H]1C[C@@H](CP(=O)(O)O)CCN1 | -19.6% (inactive) |  |
| Cc1cc(C)cc(N(C(=O)c2ccccn2)C(C(=O)NC2CCCCC2)c2cccs2)c1 (stereo unspecified) | -12.5% (inactive) |  |
| CC1(C)[C@@H]2CC[C@]1(CC(=O)O)[C@H](Cl)C2 | 6.22% [at 11.4 µM] (inactive) |  |
| Cc1ccc(C(=O)N2C3C=CC(C3)C2(C(F)(F)F)C(F)(F)F)cc1 (stereo unspecified) | 5.65% (inactive) |  |

| SMILES | activity, negative = inhibition | AC50 |
| --- | --- | --- |
| O=C(Nc1cccc(F)c1)N1CCC2(CC1)CCN(C(=O)c1ccco1)CC2 | -5.21% (inactive) |  |
| CCCSc1nnc2n(N)c(=O)c3ccccc3n12 | -7.37% (inactive) |  |
| O=C(Nc1nnc(C2CC2)s1)c1cc(S(=O)(=O)N2CCN(c3ccccc3)CC2)ccc1Cl | 28% (inactive) |  |
| c1csc(CNc2nc(-c3ccc4c(c3)OCO4)nc3ccccc23)c1 |  | 10 µM (active) |
| COC(=O)N1CCC[C@@]2(CCN(C(=O)Nc3ccc(OC)cc3)C2)C1 | -5.4% (inactive) |  |
| C/C(=N\OC(=O)c1cccc(C)c1)c1sc(-c2ccccc2)nc1C | -11% (inactive) |  |
| COc1ccc(CNCCc2ccccc2)cc1OCC(N)=O |  | 0.398 µM (active) |
| C[C@H]1C[C@@H]2[C@H]3CCC4=CC(=O)C=C[C@@]4(C)[C@@]3(Cl)[C@@H](O)C[C@]2(C)[C@]1(OC(=O)c1ccco1)C(=O)CCl |  | 3.98 µM (active) |
| COc1ccc(CNc2nc(-c3ccccc3CN(C)C)nc3ccccc23)c(OC)c1 |  | 10 µM (active) |
| O=C(O)Cc1cc(Cl)ccc1O | 16.8% [at 11.4 µM] (inactive) |  |
| Nc1ncncc1-c1ccc([N+](=O)[O-])cc1 | 9.87% (inactive) |  |
| CNC(=S)NNC(=O)c1sccc1OCc1ccc(C)cc1 | -4.42% (inactive) |  |
| COc1ccc2[nH]cc(CCNc3nc(-c4ccccc4OC)nc4ccccc34)c2c1 |  | 12.6 µM (active) |
| Cn1cnnc1SCC(=O)n1c2ccccc2c2ccccc21 | 3.63% (inactive) |  |
| Cc1ccc(Cl)cc1N1CCN(S(=O)(=O)c2ccc3c(c2)OCCO3)CC1 | 7.2% (inactive) |  |
| CCOC(=O)N/N=C\c1ccc([N+](=O)[O-])o1 | -12.6% (inactive) |  |
| C[N+]1(CCCC[N+]2(C)CCCCCCC2)CCCCCCC1 | -7.84% [at 11.4 µM] (inactive) |  |
| NCCCCN | 0.962% (inactive) |  |
| CC(=O)N[C@@H](CC(=O)O)C(=O)O | -0.495% [at 25.6 µM] (inactive) |  |
| CCCN(CCC)CCCNC(=O)CS(=O)Cc1nc(-c2ccc(OC)c(OC)c2)oc1C (stereo unspecified) |  | 5.01 µM (active) |
| CCOCCCn1cnc2c([nH]c3cc(OC)ccc32)c1=O | -1.75% (inactive) |  |
| CNC(=O)[C@@H]1O[C@@H](n2cnc3c(NCc4ccc(N)cc4)ncnc32)[C@@H](O)[C@H]1O | 0.722% (inactive) |  |
| CC(C)On1c(SC(C)C)nc2ccccc2c1=O | 5.46% (inactive) |  |
